# Screening data deposited in PubChem BioAssay by several laboratories.
# Hits are enriched below; roughly 4.1% of the tested compounds scored in any of these assays.
# A1 inh: inhibitors of the anti-apoptotic protein A1, read as caspase activation; caspase activation, % (no concentration beside the values); 0.066% of 330,000 active; MEF A1-2A-BIM cells, Caspase-Glo 3/7 luminescence, 3 h; percent of clofoctol response, vehicle zero;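 active = over half of replicate activation scores above 10%, or exactly half above 10 with the replicate mean above 10; inconclusive = replicate mean below 10 yet half the replicates above 10; inactive = over half of replicates below 10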
# Beta apoptosis: beta cell apoptosis inhibition | INS-1E cytokine-induced death, ATP luminescence, 48 h; percent of positive-control rescue, neutral wells zero | protection from apoptosis, % (test concentration not listed) | 0.8% of 300,000 active | AID 435005;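 active = Every replicate reaches about 75%, or at least half do and their mean reaches it too, limit read from the data; inconclusive = At least half of replicates reach the limit but their mean does not; inactive = Under half of replicates reach the limit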;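 also: 0% = cytokine-treated negative control wells and 100% = positive control rescue; higher means more ATP so stronger rescue from cytokine killing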
# Mdm2 MdmX PPI: human Mdm2/MdmX binding inhibition | O15151+Q00987 | 3% of 330,000 active | AID 485346 | SaOS-2 split-luciferase Mdm2/MdmX complementation, luminescence | inhibition, % at 8 µM;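 active = inhibition of at least 50% at 8 µM in the primary screen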
# Target sequence (O15151 whole entry, looked up): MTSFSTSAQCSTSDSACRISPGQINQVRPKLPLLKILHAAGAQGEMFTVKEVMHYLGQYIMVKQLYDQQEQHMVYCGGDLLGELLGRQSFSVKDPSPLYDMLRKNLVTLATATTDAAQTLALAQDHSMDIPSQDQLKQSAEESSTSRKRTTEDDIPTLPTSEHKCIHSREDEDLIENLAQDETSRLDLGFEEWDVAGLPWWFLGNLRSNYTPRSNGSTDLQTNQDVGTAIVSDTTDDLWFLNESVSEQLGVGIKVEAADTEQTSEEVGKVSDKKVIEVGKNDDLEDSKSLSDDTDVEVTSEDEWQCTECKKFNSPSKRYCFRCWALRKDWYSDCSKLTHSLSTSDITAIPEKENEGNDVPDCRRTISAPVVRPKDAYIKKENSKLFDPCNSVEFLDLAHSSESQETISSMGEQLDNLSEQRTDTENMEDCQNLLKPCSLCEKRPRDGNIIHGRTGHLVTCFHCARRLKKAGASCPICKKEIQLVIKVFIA
# Target sequence (Q00987 whole entry, looked up): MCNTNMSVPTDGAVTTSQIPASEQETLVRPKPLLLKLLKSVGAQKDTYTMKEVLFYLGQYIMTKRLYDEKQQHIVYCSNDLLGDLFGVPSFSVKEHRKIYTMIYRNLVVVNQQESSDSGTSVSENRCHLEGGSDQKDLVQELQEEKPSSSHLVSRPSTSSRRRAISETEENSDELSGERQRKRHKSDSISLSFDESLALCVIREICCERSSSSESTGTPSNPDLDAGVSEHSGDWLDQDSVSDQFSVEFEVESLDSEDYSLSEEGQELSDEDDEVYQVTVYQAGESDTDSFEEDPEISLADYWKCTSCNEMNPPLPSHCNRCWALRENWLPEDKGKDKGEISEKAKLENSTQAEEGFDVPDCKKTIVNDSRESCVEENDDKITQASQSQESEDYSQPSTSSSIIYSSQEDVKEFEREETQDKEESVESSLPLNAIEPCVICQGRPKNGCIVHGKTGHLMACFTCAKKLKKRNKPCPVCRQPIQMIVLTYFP
# aSyn UTR inh: 5' untranslated region of α-synuclein, MLPCN primary screen | alpha-synuclein 5'UTR reporter, inhibitor activity | inhibition, % (tested at 7.5 µM) | 0.82% of 300,000 active; in the data active = inhibition above about 60%; inconclusive = no clear call, values can overlap the other calls;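 also: H4 neuroglioblastoma cells stably carrying SNCA 5'UTR luciferase fusion; 0% = DMSO wells and 100% = positive control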
# CSC inhib: blocks cancer stem cells | cancer stem cell-like cells viability, luminescence | inhibition, % at 7.5 µM | 1.1% of 300,000 active; in the data active = inhibition above about 75%; inconclusive = no clear call, values can overlap the other calls; tested in HMLE shEcad cells
# Active calls of the source: *; ? = inconclusive; . = no result given.
SMILES,A1 inh,Beta apoptosis,Mdm2 MdmX PPI,aSyn UTR inh,CSC inhib
O=C(Nc1nc2c(F)cc(F)cc2s1)c1ccccn1,-7.2,92.9*,25.2,73.1*,42.2
O=C(NCc1cccnc1)c1ccc(NC(=O)c2ccc([N+](=O)[O-])cc2)cc1,1.2,103.8*,27.6,23.6,-2.3
COc1ccc(NC(=O)c2ccccn2)cc1OC,-2.1,2.8,-9.3,-88.0,-5.9
CN(/N=C/c1cc(Cl)ccc1O)C1=NS(=O)(=O)c2ccccc21,0.6,0.0,8.3,14.0,11.4
Nc1nc(NCc2ccccc2)nc(NCc2ccccc2)c1[N+](=O)[O-],-0.4,2.5,-0.5,21.7,-9.2
Clc1ccccc1Nc1nnc(-c2ccncc2)s1,-8.9,75.4*,-65.6,30.6,69.8
CCN(C(=O)CN1CCCC(C)C1)c1c(N)n(Cc2ccccc2)c(=O)[nH]c1=O (stereo not drawn),-0.3,1.1,-10.8,.,-4.4
CCc1ccc(-c2cc(C(=O)Nn3cnnc3)c3ccccc3n2)cc1,-7.2,33.7,-51.9,73.9*,40.5
CC[C@H](C)C(N)c1cn([C@@H](CC(N)=O)C(=O)N2CCNCC2)nn1 (stereo partly drawn),-0.3,-1.3,-9.3,.,1.8
Cc1ccsc1/C=C/c1ccc2cccc(O)c2n1,-5.9,21.8,-41.9,-25.8,92.1*
Cc1nc(SCCC(=O)O)c2cc(-c3ccccc3)sc2n1,-5.9,-5.3,43.9,67.1*,23.5
Cc1ccc(-c2cn(-c3ccc(SC(F)F)cc3)c3[n+]2CCC3)cc1,0.5,82.3*,47.0,-3.0,.
Cc1ccc(C(=O)OCC(=O)NCc2ccco2)cc1C,-0.9,-5.6,-10.4,.,-17.9
CCc1oc2ccccc2c1C(=O)c1cc(Br)c(O)c(Br)c1,1.3,-3.4,17.4,23.3,85.1*
COc1ccc(O)c(/C=N/NC(=O)c2c(C)nnn2-c2nonc2N)c1,0.5,30.6,32.9,64.1*,.
O=C(NCC1CCCCC1)c1cc2ccccc2cc1O,-1.0,-6.7,-16.6,-109.1,83.3*
O=C(NC1CCCCC1)C(c1cccnc1)N(C(=O)CCl)c1ccc(F)cc1 (stereo not drawn),0.5,-5.5,.,-94.0,99.3*
C[C@@H](C(=O)CC(=O)OC(C)(C)C)[C@@H](O)c1ccccc1,-0.1,-5.9,9.4,4.1,-13.3
Cc1ccc(CSc2nnc(SCC(=O)N/N=C/c3ccccc3OCC(=O)O)s2)cc1,-1.5,-2.8,-1.8,61.7*,13.8
S=C(c1ccc(-c2ccccc2)cc1)N1CCOCC1,0.5,-7.6,-6.4,64.5*,-2.0
CC(=O)Nc1ccc2[nH]c3ccccc3c2c1,0.0,-1.4,-7.3,-30.6,21.1
NNC(=O)c1[nH]c2ccc(Br)cc2c1-c1ccccc1,0.3,-11.1,3.6,-13.0,51.9
CN(CC(=O)N1CCN(c2ccccc2)CC1)C1CCCc2ccccc21 (stereo not drawn),0.5,-1.9,-13.1,4.8,-5.9
O=C(CN(C(=O)c1csnn1)c1ccc(Cl)cc1)NCc1ccc2c(c1)OCO2,?,3.5,-20.8,-1.5,-0.2
COc1ccc(C(=O)Nc2cccc(/C=C/c3nc4ccccc4c(=O)[nH]3)c2)cc1,-1.2,42.5,33.9,16.1,77.5*
SMILES,A1 inh,Beta apoptosis,Mdm2 MdmX PPI,aSyn UTR inh,CSC inhib
COc1cccc(CNC(=O)Cn2c(=O)c3cccn3c3ccccc32)c1,0.1,4.5,2.7,0.8,-18.5
O=C(NCCC1CCCCN1S(=O)(=O)c1cccs1)C(=O)Nc1ccccc1 (stereo not drawn),-1.2,.,2.4,-26.5,-12.7
COc1ccc(-c2noc(-c3ccccc3-c3ccccc3)n2)cc1OC,-2.0,4.6,17.7,-2.8,79.9*
COc1ccc(C(C(=O)NC2CCCCC2)N(C(=O)CCl)c2cccc(Cl)c2)cc1 (stereo not drawn),2.2,99.0*,.,-74.3,109.0*
C/C(=N\NC(=O)C1CCCN(S(=O)(=O)c2ccccc2)C1)c1ccncc1 (stereo not drawn),0.3,3.1,2.6,24.2,.
O=c1[nH]c(/C=C/c2ccc(Cl)cc2Cl)c([N+](=O)[O-])c(=O)[nH]1,-0.2,-4.2,-10.5,-14.9,41.0
O=C(Cc1nnc(NC(=O)Nc2ccccc2)s1)Nc1ccccc1,1.0,-5.7,9.7,-1.7,-7.6
CC(Sc1nnc(-c2ccc(OC(F)F)cc2)n1N)C(=O)NCC1CCCO1 (stereo not drawn),1.4,-10.1,5.2,-3.4,-7.3
Cc1nc(Nc2nc3ccccc3o2)nc2c1CCC2,-7.6,10.7,24.7,71.1*,1.1
N#CC(C(=O)OC1CCCCC1)c1nc2ccccc2nc1N1CCOCC1 (stereo not drawn),-0.1,6.3,9.8,10.4,-10.9
O=C(Nc1cccc(Cl)c1)c1nc[nH]c1C(=O)NCCCNC(=O)c1[nH]cnc1C(=O)Nc1cccc(Cl)c1,-0.5,-0.6,46.7,.,100.6*
COc1ccc2nc(-n3c(O)c(C4=c5ccccc5=NC4=O)[nH]c3=S)sc2c1,0.5,9.9,.,-74.2,110.8*
O=C(Nc1cccnc1)C12CC3CC(CC(C3)C1)C2,-0.6,-3.2,0.6,13.4,-8.6
O=C(NNc1ccnc2cc(Cl)ccc12)C1CCCCC1,0.4,127.1*,26.3,-1.0,2.8
CCS(=O)(=O)NCc1ccc2[nH]c3c(c2c1)CCCC3,-0.2,-12.6,-16.9,12.2,-0.5
Cn1c(-c2ccccc2)cnc1SCC(=O)N1CCCCC1,-1.0,-0.6,47.7,82.8*,-6.8
C/C(=N\NC(=S)Nc1ccccc1C)c1cc2ccccc2o1,-1.1,77.8*,19.4,-28.4,27.7
Cc1ccnc(NC(=O)c2ccc(S(=O)(=O)N3CCC(C)CC3)cc2)c1,-1.0,-3.5,-2.2,-117.9,.
CN(Cc1ccccc1)C(=O)c1[nH]cnc1C(=O)Nc1cccc(Cl)c1,0.6,-4.8,-16.3,.,29.9
CCO[C@H]1OC(C(=O)N2CCN(Cc3ccc4c(c3)OCO4)CC2)=C[C@@H](c2csc3ccccc23)[C@@H]1CCCO,0.4,85.2*,33.4,-6.7,20.9
CCOc1ccc(NC(=S)NC(=O)/C=C/c2ccc(C)cc2)c([N+](=O)[O-])c1,17.4*,71.0,36.7,-18.1,-2.6
NC(=O)c1ccc(NC(=O)c2ccc(COc3ccccc3Br)cc2)cc1,.,.,-6.0,.,.
C/C=C(/C)C(=O)O[C@H]1[C@@H](O)c2c(ccc3ccc(=O)oc23)OC1(C)C,0.9,8.4,19.0,4.9,-0.6
Cc1cc(NC(=O)c2cc(-c3ccccn3)nc3ccccc23)no1,0.9,2.2,16.8,13.4,0.4
CC(C)CC1NC(=O)c2ccccc2-n2c1nc1ccc(Cl)cc1c2=O (stereo not drawn),-0.4,-2.3,12.3,.,.
SMILES,A1 inh,Beta apoptosis,Mdm2 MdmX PPI,aSyn UTR inh,CSC inhib
COc1ccc(-c2noc(CCCC(=O)O)n2)cc1,-1.5,-1.0,-10.4,89.0*,-6.4
Nc1ccccc1N=Cc1ccc(-c2cccc(Cl)c2)o1,-1.5,7.6,-19.3,-145.1,76.6*
CCOC(=O)Cc1ccc(NC(=O)c2ccc(C(C)(C)C)cc2)cc1,0.5,6.0,49.0,103.8*,46.7
CCN(CC(=O)NC(C)(C)C)C(=O)c1ccccc1SCC(=O)NC1CCCCCCC1,-0.7,15.0,22.9,6.1,23.1
NC(=O)c1sc(-c2ccsc2)cc1NS(=O)(=O)c1ccc(C(F)(F)F)cc1,0.8,12.6,13.4,-23.9,79.0*
CC(=O)c1cccc(N(CC(=O)NC2CCCCC2)C(=O)Cn2nnc(-c3ccccc3)n2)c1,0.2,0.4,-11.4,15.0,-12.2
CC(C)(C)c1ccc(-c2noc(CCC(=O)NCc3ccco3)n2)cc1,-2.5,-10.7,-152.5,77.3*,4.7
